From PubChem BioAssay (NCI)
About 79,000 compounds went through this panel and 15% of them were active in at least one assay; those are over-represented in the sample as a whole. The source made the active and inactive calls. Rule as the data show it: active = growth inhibition above about 70%; inactive = the rest.

Legend:
[1] = NCI Yeast Anticancer Drug Screen. Data for the mlh1 rad18 strain (AID 175); conditions: S. cerevisiae mlh1 rad18 strain growth inhibition, hits give high values
How it was run: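 Read-out is yeast growth inhibition, calculated against vehicle-only controls. The compound was applied to a strain engineered with DNA damage repair alterations.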

[2] = NCI Yeast Anticancer Drug Screen. Data for the rad18 strain (AID 177); conditions: S. cerevisiae rad18 mutant growth inhibition, hits give high values
How it was run: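 Growth of the mutant yeast strain after compound exposure, normalised to vehicle-only cultures.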

[3] = NCI Yeast Anticancer Drug Screen. Data for the wt1 strain (AID 149);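 also: 0% = growth of vehicle-treated wt1 cultures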; conditions: S. cerevisiae wt1 strain (SPY 50644) growth inhibition, hits give high values
How it was run: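 Measured: growth of wt1 yeast under compound versus vehicle treatment, reported as inhibition.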

[4] = NCI Yeast Anticancer Drug Screen. Data for the rad50EPP+ strain (AID 151);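 also: 0% = growth of vehicle-treated control cultures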; conditions: S. cerevisiae rad50 mutant strain, hits give high values
How it was run: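 Compounds were applied to the rad50EPP+ yeast strain, which bears a defined DNA repair alteration, and growth inhibition was determined relative to vehicle-treated cultures.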

[5] = NCI Yeast Anticancer Drug Screen. Data for the mgt1 strain (AID 153); conditions: S. cerevisiae mgt1 mutant growth inhibition, hits give high values
How it was run: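 Strain: mgt1 yeast, one of a set carrying defined DNA damage repair or cell cycle control alterations. Compound-treated growth compared with vehicle.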

[6] = NCI Yeast Anticancer Drug Screen. Data for the rad50 strain (AID 155);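 also: 0% = growth of vehicle-only cultures of the same strain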; conditions: S. cerevisiae rad50 strain growth inhibition, hits give high values
How it was run: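 Growth of the mutant yeast was measured after compound exposure and referenced to vehicle-treated cultures.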

[7] = NCI Yeast Anticancer Drug Screen. Data for the mec2-1 strain (AID 157); conditions: S. cerevisiae mec2-1 strain, hits give high values
How it was run: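 Strain: mec2-1 (DNA repair/cell cycle alteration). Compound exposure, then growth measured; inhibition expressed relative to vehicle.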

[8] = NCI Yeast Anticancer Drug Screen. Data for the sgs1 mgt1 strain (AID 161);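 also: 0% = growth of cultures given vehicle only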; conditions: S. cerevisiae sgs1 mgt1 strain, hits give high values
How it was run: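 Test agents were incubated with a DNA-repair-mutant yeast strain. Growth was then read and compared against vehicle-treated controls.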

[9] = NCI Yeast Anticancer Drug Screen. Data for the cln2 rad14 strain (AID 165);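 also: 0% = growth equal to vehicle treated cultures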; conditions: S. cerevisiae cln2 rad14 strain, hits give high values
How it was run: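 Compounds are applied to the cln2 rad14 yeast strain, and growth is then compared with that of vehicle-treated cultures to give inhibition.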

[10] = NCI Yeast Anticancer Drug Screen. Data for the bub3 strain (AID 167); conditions: S. cerevisiae bub3 mutant strain, hits give high values
How it was run: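 Whole-cell yeast assay. The mutant strain was incubated with compounds, and growth inhibition was determined by comparison with vehicle-treated cells.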

[11] = NCI Yeast Anticancer Drug Screen. Data for the wt2 strain (AID 169);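 also: 0% = growth of vehicle-treated yeast cultures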; conditions: S. cerevisiae wt2 strain growth inhibition, hits give high values
How it was run: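 This strain belongs to a panel of yeast strains with defined genetic alterations in DNA damage repair or cell cycle control. Compounds are applied, and growth inhibition is measured against vehicle-treated cultures.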

[12] = NCI Yeast Anticancer Drug Screen. Data for the mlh1 strain (AID 171);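 also: 0% = growth of vehicle-treated control cultures of the same strain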; conditions: S. cerevisiae mlh1 strain growth inhibition, hits give high values
How it was run: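 Growth of the mutant yeast strain after compound exposure, expressed as inhibition relative to vehicle-only controls.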

[13] = NCI Yeast Anticancer Drug Screen. Data for the sgs1 strain (AID 173);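 also: 0% = growth of vehicle-only control cultures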; conditions: S. cerevisiae sgs1 mutant, hits give high values
How it was run: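 Growth of a yeast strain bearing a defined genetic alteration is measured after compound treatment. Inhibition is expressed relative to vehicle-only controls.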

[14] = NCI Yeast Anticancer Drug Screen. Data for the rad14 strain (AID 159);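 also: 0% = growth of vehicle-treated control cultures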; conditions: S. cerevisiae rad14 strain growth inhibition, hits give high values
How it was run: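 Here, inhibition of yeast growth was measured after compound exposure, using a strain with a genetic defect in DNA damage repair and vehicle-treated cultures as the reference.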

[15] = NCI Yeast Anticancer Drug Screen. Data for the CLN2oe strain (AID 163);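 also: 0% = growth of vehicle-only control cultures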; conditions: S. cerevisiae CLN2oe strain, hits give high values
How it was run: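 Growth of a genetically modified yeast strain is measured after compound exposure and compared with cultures given vehicle alone.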

[16] = at 5.0 µM (retest, dose inferred, filed as 0.5)
[17] = at 50.0 µM (retest, dose inferred, filed as 5.0)

Measured: growth inhibition

CC[C@]1(O)C[C@H]2CN(CCc3c([nH]c4ccccc34)[C@@](C(=O)OC)(c3cc4c(cc3OC)N(C)[C@H]3[C@@](O)(C(=O)OC)[C@H](OC(C)=O)[C@]5(CC)C=CCN6CC[C@]43[C@@H]65)C2)C1
inactive: [1]; at 50.0 µM 30.6% | [2]; at 1.2 µM -2% | [2]; at 3.7 µM -3% | [2]; at 11.0 µM -5% | [2]; at 33.0 µM -6% | [2]; at 100.0 µM -7%

CCC(C)/C(C)=N/NC(N)=O (centres undefined)
inactive: [3]; at 1.2 µM 0% | [3]; at 3.7 µM 2% | [3]; at 11.0 µM 3% | [3]; at 33.0 µM 3% | [3]; at 100.0 µM 1% | [4]; at 1.2 µM -5% | [4]; at 3.7 µM -1% | [4]; at 11.0 µM -3% | [4]; at 33.0 µM -9% | [4]; at 100.0 µM -14% | [5]; at 1.2 µM 0% | [5]; at 3.7 µM -2% | [5]; at 11.0 µM 1% | [5]; at 33.0 µM 14% | [5]; at 100.0 µM 1% | [6]; at 1.2 µM 2% | [6]; at 3.7 µM 0% | [6]; [16] -7% | [6]; at 11.0 µM 0% | [6]; at 33.0 µM 0% | [6]; [17] 30% | [6]; at 50.0 µM 58.2% | [6]; at 100.0 µM 0% | [7]; at 1.2 µM -1% | [7]; at 3.7 µM 2% | [7]; [16] -3% | [7]; at 11.0 µM -1% | [7]; at 33.0 µM -3% | [7]; [17] -2% | [7]; at 50.0 µM 18.1% | [7]; at 100.0 µM 1% | [8]; [16] 5% | [8]; [17] 48% | [8]; at 50.0 µM 36.9% | [9]; [16] 5% | [9]; [17] 12% | [9]; at 50.0 µM 22.5% | [10]; at 1.2 µM -2% | [10]; at 3.7 µM -2% | [10]; [16] 8% | [10]; at 11.0 µM 0% | [10]; at 33.0 µM -3% | [10]; [17] 43% | [10]; at 50.0 µM 25% | [10]; at 100.0 µM -10% | [11]; at 1.2 µM 1% | [11]; at 3.7 µM 2% | [11]; at 11.0 µM 3% | [11]; at 33.0 µM 4% | [11]; at 100.0 µM 2% | [12]; at 1.2 µM 1% | [12]; at 3.7 µM 1% | [12]; at 11.0 µM 2% | [12]; at 33.0 µM 1% | [12]; at 100.0 µM 0% | [13]; at 1.2 µM 0% | [13]; at 3.7 µM 4% | [13]; at 11.0 µM 3% | [13]; at 33.0 µM 3% | [13]; at 100.0 µM 2% | [2]; at 1.2 µM 1% | [2]; at 3.7 µM 0% | [2]; at 11.0 µM -7% | [2]; at 33.0 µM 3% | [2]; at 100.0 µM 5%

COC(=O)C1(N2CCOCC2)CCC([C@@H](c2ccccc2)C(C)[N+](=O)[O-])C1 (some centres undefined)
active: [4]; at 100.0 µM 86% | [2]; at 100.0 µM 82%
inactive: [3]; at 1.2 µM -3% | [3]; at 3.7 µM -2% | [3]; at 11.0 µM -2% | [3]; at 33.0 µM -3% | [3]; at 100.0 µM 4% | [4]; at 1.2 µM 2% | [4]; at 3.7 µM 3% | [4]; at 11.0 µM 15% | [4]; at 33.0 µM 54% | [7]; at 1.2 µM -3% | [7]; at 3.7 µM 1% | [7]; [16] 0% | [7]; at 11.0 µM 4% | [7]; at 33.0 µM 4% | [7]; [17] 2% | [7]; at 50.0 µM 26.4% | [7]; at 100.0 µM 34% | [14]; at 1.2 µM 1% | [14]; at 3.7 µM 1% | [14]; at 11.0 µM 6% | [14]; at 33.0 µM 9% | [14]; at 100.0 µM 39% | [8]; [16] 0% | [8]; [17] -2% | [8]; at 50.0 µM 20.6% | [15]; at 1.2 µM -9% | [15]; at 3.7 µM -4% | [15]; at 11.0 µM -10% | [15]; at 33.0 µM -3% | [15]; at 100.0 µM 9% | [9]; [16] -1% | [9]; [17] -2% | [9]; at 50.0 µM 8.15% | [10]; at 1.2 µM -1% | [10]; at 3.7 µM -12% | [10]; [16] 1% | [10]; at 11.0 µM -8% | [10]; at 33.0 µM -13% | [10]; [17] -29% | [10]; at 50.0 µM -2.55% | [10]; at 100.0 µM 24% | [11]; at 1.2 µM -2% | [11]; at 3.7 µM -3% | [11]; at 11.0 µM -4% | [11]; at 33.0 µM -4% | [11]; at 100.0 µM 11% | [12]; at 1.2 µM -3% | [12]; at 3.7 µM -2% | [12]; at 11.0 µM 1% | [12]; at 33.0 µM 3% | [12]; at 100.0 µM 25% | [13]; at 1.2 µM -1% | [13]; at 3.7 µM -1% | [13]; at 11.0 µM 1% | [13]; at 33.0 µM 7% | [13]; at 100.0 µM 49% | [1]; [16] 3% | [1]; [17] 3% | [1]; at 50.0 µM 27.5% | [2]; at 1.2 µM 1% | [2]; at 3.7 µM 2% | [2]; at 11.0 µM 6% | [2]; at 33.0 µM 14%

CCCCOc1ccc(Nc2c3ccccc3nc3ccccc23)cc1
inactive: [3]; at 1.2 µM -12% | [3]; at 3.7 µM -24% | [3]; at 11.0 µM 69% | [4]; at 1.2 µM 13% | [5]; at 1.2 µM -27% | [5]; at 3.7 µM -13% | [6]; at 1.2 µM 41% | [6]; [16] 50% | [7]; at 1.2 µM -24% | [7]; at 3.7 µM -37% | [7]; [16] 12% | [7]; at 11.0 µM 68% | [8]; [16] 10% | [15]; at 1.2 µM -26% | [15]; at 3.7 µM 0% | [9]; [16] 10% | [9]; [17] -7% | [10]; at 1.2 µM -56% | [10]; at 3.7 µM -55% | [10]; [16] 15% | [10]; at 11.0 µM 66% | [10]; at 100.0 µM 69% | [11]; at 1.2 µM 7% | [11]; at 3.7 µM -10% | [12]; at 1.2 µM -39% | [12]; at 3.7 µM -34% | [12]; at 11.0 µM 34% | [13]; at 1.2 µM -3% | [13]; at 3.7 µM -11% | [1]; [16] 26% | [2]; at 1.2 µM -9% | [2]; at 3.7 µM -9%
active: [3]; at 33.0 µM 98% | [3]; at 100.0 µM 83% | [4]; at 3.7 µM 71% | [4]; at 11.0 µM 91% | [4]; at 33.0 µM 94% | [4]; at 100.0 µM 78% | [5]; at 11.0 µM 86% | [5]; at 33.0 µM 99% | [5]; at 100.0 µM 78% | [6]; at 3.7 µM 79% | [6]; at 11.0 µM 93% | [6]; at 33.0 µM 98% | [6]; [17] 96% | [6]; at 50.0 µM 90.7% | [6]; at 100.0 µM 85% | [7]; at 33.0 µM 97% | [7]; [17] 89% | [7]; at 50.0 µM 88% | [7]; at 100.0 µM 73% | [8]; [17] 94% | [8]; at 50.0 µM 91.3% | [15]; at 11.0 µM 72% | [15]; at 33.0 µM 98% | [15]; at 100.0 µM 76% | [9]; at 50.0 µM 88.8% | [10]; at 33.0 µM 99% | [10]; [17] 98% | [10]; at 50.0 µM 86.8% | [11]; at 11.0 µM 75% | [11]; at 33.0 µM 98% | [11]; at 100.0 µM 78% | [12]; at 33.0 µM 98% | [12]; at 100.0 µM 74% | [13]; at 11.0 µM 87% | [13]; at 33.0 µM 98% | [13]; at 100.0 µM 82% | [1]; [17] 92% | [1]; at 50.0 µM 87% | [2]; at 11.0 µM 89% | [2]; at 33.0 µM 99% | [2]; at 100.0 µM 75%
